S1P4 antag: S1P4 receptor antagonists, primary screen, cell-based | inhibition, % at 4.98 µM | 0.26% of 220,000 active | S1P4-expressing cells, antagonist mode, reporter read-out; in the data active = inhibition above about 29%;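 also: 0% = wells stimulated with agonist and 100% = vehicle wells without agonist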
Target sequence (O95977 whole entry, looked up): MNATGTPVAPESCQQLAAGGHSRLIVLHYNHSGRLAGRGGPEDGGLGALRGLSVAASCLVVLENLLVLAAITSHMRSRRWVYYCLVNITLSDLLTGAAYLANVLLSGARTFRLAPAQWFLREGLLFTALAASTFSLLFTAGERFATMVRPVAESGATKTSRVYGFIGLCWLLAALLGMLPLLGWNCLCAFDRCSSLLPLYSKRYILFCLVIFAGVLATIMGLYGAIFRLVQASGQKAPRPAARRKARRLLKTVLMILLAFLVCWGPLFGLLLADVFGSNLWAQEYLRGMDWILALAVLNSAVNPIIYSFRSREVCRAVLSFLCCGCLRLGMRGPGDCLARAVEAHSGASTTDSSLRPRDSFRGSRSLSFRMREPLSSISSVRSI
S1P4 ag: S1P4 receptor agonists, primary screen, cell-based. 0.35% of 220,000 active. Sphingosine 1-phosphate receptor 4 (Homo sapiens), O95977. S1P4-expressing cell line, agonist reporter assay. activation, % at 4.98 µM; in the data active = activation above about 11%;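 also: 0% = DMSO vehicle and 100% = reference agonist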
Hsp70 activator: Hsp70 transcriptional activators, primary screen, cell-based, HeLa, Hsp70 promoter luciferase, luminescence, 10 µM. HeLa Hsp70 promoter luciferase reporter; scaled: vehicle 0, proteasome-inhibitor control 100%. activation, % at 10 µM. 0.04% of 200,000 active;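 active = activation above the mean across all tested compounds plus 3 SD, cutoff set per campaign, cut at about 5.5% in these data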;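 also: 100% = MG132 at 30 µM as the positive control and 0% = DMSO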
HSF1 inhib: HSF1 inhibitors in luciferase reporter cells, primary screen, cell-based, NIH3T3, luminescence; NIH3T3-HGL HSE-luciferase, MG132-induced, luminescence 8 h; hits give low values; activity change, negative = inhibition, % at 7.5 µM (by protocol); 0.77% of 300,000 active; AID 2098, 2009;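 active = more than half of replicate wells show activity change below -50%, luminescence cut by over half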;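 also: luciferase reports HSF-1 transcriptional activity via heat shock element; 0% = median of DMSO wells and -100% = zero luminescence signal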
S1P3 antagonist: S1P3 receptor antagonists, primary screen, cell-based; Sphingosine 1-phosphate receptor 3 (Homo sapiens), Q99500; CHO S1P3 NFAT-BLA reporter, FRET fluorescence, antagonist mode; inhibition, % at 4.98 µM; 0.27% of 170,000 active; AID 485, 2006;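 active = inhibition above the plate cutoff, the mean inhibition of test wells on that plate plus 3 SD, cut at about 28% in these data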;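 also: cells challenged with S1P at its EC80 of 0.8 µM; blue over green emission ratio from cleaved BLA substrate after 4 h stimulation; 0% = S1P-stimulated wells and 100% = unstimulated DMSO-only wells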
HSF-1 act: HSF-1 activators, primary screen, NIH3T3-HGL cells, MG132 stress, luminescence, single point | AID 504408, 2011 | NIH3T3-HGL HSF-1 luciferase reporter, 8 h; 100% = twice DMSO control signal | 1.7% of 300,000 active | activation, % at 9 µM;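 active = mean replicate activation of at least 50% with a set share of replicates each reaching 50%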;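 also: 0% = median of the neutral control wells and 100% = twice that signal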
* = called active by the depositor. A selection: hits, their analogues and other compounds. The true share with any hit is near 2.9%.

Cc1cc(C(C)(C)C)oc1C(=O)N(CC(=O)NC1CCCC1)c1c(C)cccc1C was read as S1P4 antag 0.0, S1P4 ag 1.2, Hsp70 activator -0.4, HSF1 inhib -52.8* and HSF-1 act -57.7.
CCOC(=O)N1CCN(S(=O)(=O)c2ccc3c(c2)OCC(=O)N3)CC1 was read as S1P4 antag -15.1, S1P4 ag 0.0, Hsp70 activator -0.3, HSF1 inhib -51.9*, S1P3 antagonist -1.0 and HSF-1 act -61.7.
For COc1cc(C(=O)NNC(=O)CCOc2ccccc2)cc(OC)c1OC the results were HSF1 inhib 6.3 and HSF-1 act 6.3.
For Clc1ccc(N=c2ssnc2Cl)nc1 the results were S1P4 antag -4.8, S1P4 ag 1.4, Hsp70 activator -0.3, HSF1 inhib 139.0, S1P3 antagonist 7.5 and HSF-1 act 130.1*.
For Cc1cc(C(=O)COC(=O)c2ccccc2Br)c(C)n1CC1CCCO1 (stereo not given) the results were S1P4 antag 3.4, S1P4 ag -1.6, HSF1 inhib -91.1*, S1P3 antagonist -6.2 and HSF-1 act -91.6.
O=C(Nc1ccccc1)c1ccc(-c2ccccc2)s1 was read as S1P4 antag 9.0, S1P4 ag -1.5, Hsp70 activator 0.2, HSF1 inhib 18.8, S1P3 antagonist -33.8 and HSF-1 act 12.6.
`Cc1cc(C(=O)CSc2nnc3ccccn23)c(C)n1-c1ccccc1` gave S1P4 antag -6.7, S1P4 ag 0.6, Hsp70 activator -0.6, HSF1 inhib -81.2*, S1P3 antagonist -11.0 and HSF-1 act -85.4.
Screening CC(=O)C1=C(O)C(=O)N(c2nccs2)C1c1ccccc1 (stereo not given) returned S1P4 antag -9.6, S1P4 ag -1.6, Hsp70 activator 0.1, HSF1 inhib 23.3 and HSF-1 act 59.8*.
`O=C(CCl)Nc1ccccc1C(=O)c1ccccc1` gave S1P4 antag -3.6, S1P4 ag 1.2, Hsp70 activator -0.1, HSF1 inhib -95.1*, S1P3 antagonist -9.1 and HSF-1 act -94.9.
O=[N+]([O-])c1ccc(-c2n(-c3ccccn3)c3ccccc3[n+]2-c2ccccn2)cc1 was read as S1P4 antag -0.7, S1P4 ag -0.8, HSF1 inhib 7.4, S1P3 antagonist -3.3 and HSF-1 act 5.9.
`Cc1ccc(C(=O)OCc2nnc(-c3ccc(Br)cc3)o2)cc1` gave S1P4 antag -5.5, S1P4 ag 0.6, Hsp70 activator 0.0, HSF1 inhib 3.8, S1P3 antagonist -0.2 and HSF-1 act 12.2.
Screening C=CCc1cc(C)ccc1OCCOCCN1CCN(C)CC1 returned HSF1 inhib 4.1 and HSF-1 act 22.1.
